In all, about 8,300 sequences were measured (“log2 fold change of degron read counts, EGFP-low vs EGFP+ sorted cells (limma voom), compound-induced degradation”: median about -1.1, highest 2% from about 3.2 on). The list comes from a sample in which the highest values are over-represented; it also holds similar and randomly drawn sequences.
T1: CRBN, Q96SW2
T1 chain: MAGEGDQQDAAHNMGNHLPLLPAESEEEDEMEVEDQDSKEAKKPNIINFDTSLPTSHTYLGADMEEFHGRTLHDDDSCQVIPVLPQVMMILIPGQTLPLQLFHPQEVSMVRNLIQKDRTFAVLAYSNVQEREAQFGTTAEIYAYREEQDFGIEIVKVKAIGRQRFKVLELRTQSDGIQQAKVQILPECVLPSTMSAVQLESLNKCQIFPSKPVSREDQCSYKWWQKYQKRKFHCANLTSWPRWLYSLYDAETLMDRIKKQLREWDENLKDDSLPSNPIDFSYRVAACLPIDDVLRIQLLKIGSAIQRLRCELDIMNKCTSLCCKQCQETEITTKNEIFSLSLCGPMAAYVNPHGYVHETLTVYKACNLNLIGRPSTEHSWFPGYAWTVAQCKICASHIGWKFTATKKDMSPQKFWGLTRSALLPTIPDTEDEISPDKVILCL

B1: 46F_47Q_49P_50V_52G_53A_54L_55F_67L_, Q9UKT9 (peptide)
chain: FQCPVCGALFTQKGNLLRHIKL
B2: 46F_47W_49P_50V_52G_53A_54R_55F_67L_, Q9UKT9 (peptide)
chain: FWCPVCGARFTQKGNLLRHIKL
B3: 46F_47Q_49P_50V_52G_53A_54D_55F_67L_, Q9UKT9 (peptide)
chain: FQCPVCGADFTQKGNLLRHIKL
B4: 46F_47F_49N_50V_52G_53A_54Y_55F_67L_, Q9UKT9 (peptide)
chain: FFCNVCGAYFTQKGNLLRHIKL
B5: 46F_47M_49E_50I_52G_53R_54N_55F_67L_, Q9UKT9 (peptide)
chain: FMCEICGRNFTQKGNLLRHIKL
B6: 46F_47F_49S_50V_52G_53H_54W_55F_67L_, Q9UKT9 (peptide)
chain: FFCSVCGHWFTQKGNLLRHIKL
B7: 46F_47T_49P_50I_52G_53H_54L_55F_67L_, Q9UKT9 (peptide)
chain: FTCPICGHLFTQKGNLLRHIKL
B8: 46F_47M_49P_50V_52G_53A_54R_55F_67L_, Q9UKT9 (peptide)
chain: FMCPVCGARFTQKGNLLRHIKL
B9: 46F_47V_49P_50V_52G_53A_54R_55F_67L_, Q9UKT9 (peptide)
chain: FVCPVCGARFTQKGNLLRHIKL
B10: 46F_47Q_49P_50V_52G_53A_54R_55F_67L_, Q9UKT9 (peptide)
chain: FQCPVCGARFTQKGNLLRHIKL
B11: 46F_47F_49P_50V_52G_53A_54R_55F_67L_, Q9UKT9 (peptide)
chain: FFCPVCGARFTQKGNLLRHIKL
B12: 46F_47A_49P_50V_52G_53A_54R_55F_67L_, Q9UKT9 (peptide)
chain: FACPVCGARFTQKGNLLRHIKL
B13: 46F_47D_49P_50V_52G_53A_54R_55F_67L_, Q9UKT9 (peptide)
chain: FDCPVCGARFTQKGNLLRHIKL
B14: 46F_47H_49P_50V_52G_53A_54R_55F_67L_, Q9UKT9 (peptide)
chain: FHCPVCGARFTQKGNLLRHIKL
B15: 46F_47E_49P_50V_52G_53A_54R_55F_67L_, Q9UKT9 (peptide)
chain: FECPVCGARFTQKGNLLRHIKL
B16: 46F_47C_49P_50V_52G_53A_54R_55F_67L_, Q9UKT9 (peptide)
chain: FCCPVCGARFTQKGNLLRHIKL
B17: 46L_47S_49E_50I_52G_53F_54I_55C_67L_, Q9UKT9 (peptide)
chain: LSCEICGFICTQKGNLLRHIKL
B18: 46L_47R_49N_50Q_52G_53F_54D_55C_67L_, Q9UKT9 (peptide)
chain: LRCNQCGFDCTQKGNLLRHIKL
B19: 46F_47I_49E_50I_52G_53A_54V_55F_67L_, Q9UKT9 (peptide)
chain: FICEICGAVFTQKGNLLRHIKL
B20: 46F_47E_49E_50Q_52G_53A_54I_55F_67L_, Q9UKT9 (peptide)
chain: FECEQCGAIFTQKGNLLRHIKL
B21: 46L_47A_49E_50I_52G_53F_54E_55C_67L_, Q9UKT9 (peptide)
chain: LACEICGFECTQKGNLLRHIKL
B22: 46F_47I_49E_50I_52G_53R_54M_55F_67L_, Q9UKT9 (peptide)
chain: FICEICGRMFTQKGNLLRHIKL
B23: 46F_47G_49P_50I_52G_53A_54T_55F_67L_, Q9UKT9 (peptide)
chain: FGCPICGATFTQKGNLLRHIKL
B24: 46F_47A_49P_50I_52G_53A_54T_55F_67L_, Q9UKT9 (peptide)
chain: FACPICGATFTQKGNLLRHIKL
B25: 46F_47C_49P_50I_52G_53A_54T_55F_67L_, Q9UKT9 (peptide)
chain: FCCPICGATFTQKGNLLRHIKL
B26: 46F_47Q_49P_50I_52G_53A_54T_55F_67L_, Q9UKT9 (peptide)
chain: FQCPICGATFTQKGNLLRHIKL
B27: 46F_47R_49P_50I_52G_53A_54T_55F_67L_, Q9UKT9 (peptide)
chain: FRCPICGATFTQKGNLLRHIKL
B28: 46F_47F_49P_50I_52G_53A_54T_55F_67L_, Q9UKT9 (peptide)
chain: FFCPICGATFTQKGNLLRHIKL
B29: 46F_47V_49P_50I_52G_53A_54T_55F_67L_, Q9UKT9 (peptide)
chain: FVCPICGATFTQKGNLLRHIKL
B30: 46F_47S_49P_50I_52G_53A_54T_55F_67L_, Q9UKT9 (peptide)
chain: FSCPICGATFTQKGNLLRHIKL
B31: 46F_47M_49P_50I_52G_53A_54T_55F_67L_, Q9UKT9 (peptide)
chain: FMCPICGATFTQKGNLLRHIKL
B32: 46F_47K_49P_50I_52G_53A_54T_55F_67L_, Q9UKT9 (peptide)
chain: FKCPICGATFTQKGNLLRHIKL
B33: 46F_47I_49P_50I_52G_53A_54T_55F_67L_, Q9UKT9 (peptide)
chain: FICPICGATFTQKGNLLRHIKL
B34: 46F_47N_49P_50I_52G_53A_54T_55F_67L_, Q9UKT9 (peptide)
chain: FNCPICGATFTQKGNLLRHIKL

Target: T1, CRBN, Q96SW2
Experiment: log2 fold change of degron read counts, EGFP-low vs EGFP+ sorted cells (limma voom), compound-induced degradation; higher = more compound-induced degradation of the degron-EGFP fusion; degrons are variants of IKZF1/3 zinc finger 2; compound dose not given here
Details: Jurkat, 18 h
[1] = compound: compound 19 (5-tert-butyl-thalidomide)
[2] = compound: compound 22 (5-morpholino-thalidomide)
[3] = compound: compound 33 (diphenyl IMiD analogue)
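Also: pooled lentiviral library of zinc finger degron-EGFP fusions in mCherry-positive Jurkat cells, FACS-sorted after compound exposure, with degron abundance counted by next-generation sequencing.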

Sequence	log2 fold change of degron read counts [1]	log2 fold change of degron read counts [2]	log2 fold change of degron read counts [3]	log2 fold change of degron read counts (compound: thalidomide)
B1	-1.05	1.65	1.66	3.5
B2	2.67	3.51	1.2	1.26
B3	-0.246	1.22	2.37	3.4
B4	-0.163	0.227	0.144	-1.05
B5	-2.42	-2.71	-0.582	-1.02
B6	-1.15	-1.58	-1.38	-1.26
B7	-2.23	-2.6	-1.44	-1.57
B8	-0.509	0.0794	1.25	0.719
B9	0.0453	2.18	0.744	2.8
B10	-0.395	2.27	1.08	3.63
B11	3.35	3.29	1.72	1.35
B12	3.49	2.28	-0.0911	1.06
B13	3.12	1.66	1.4	2.71
B14	1.99	2.23	0.971	0.937
B15	0.67	-0.349	1.42	2.94
B16	2.31	2.41	1.79	2.26
B17	0.617	0.753	0.094	0.23

Sequence	log2 fold change of degron read counts [1]	log2 fold change of degron read counts [2]	log2 fold change of degron read counts [3]	log2 fold change of degron read counts (compound: thalidomide)
B18	-2.4	-3.02	-2	-2.27
B19	-0.571	1.25	2.53	2.12
B20	-2.86	-2.97	-1.26	-0.499
B21	0.602	-0.739	-1.36	-0.804
B22	-2.48	-1.85	-0.238	-0.738
B23	3.46	2.4	2.17	1.08
B24	3.39	1.82	1.17	0.639
B25	1.51	1.82	2.36	2.09
B26	0.717	2.74	2.33	3.56
B27	-0.752	-0.483	1.07	1.12
B28	2.81	3.61	1.65	1.35
B29	-0.613	1.74	1.8	2.23
B30	2.78	2.14	2.34	1.5
B31	-1.31	0.0387	2.08	1.34
B32	-1.47	-2.7	-2.3	-1.17
B33	-1.06	1.53	1.48	1.86
B34	1.88	0.692	1.59	0.652
